The results in this text go back to PubChem BioAssay.

Structures are written as SMILES. Where “and” joins values, the source holds several entries; their conditions need not be identical. Equal values may be shown once. Calls of active or inactive are those of the source.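 The calls were made as follows, unless noted: active = thallium flux through the channel raised or lowered by more than 3 SD from vehicle-only wells, actives on both sides; inactive = the rest.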

Assay [1] is described as follows: polyglutamine-triggered caspase-3 activation inhibitors, cell-based (AID 1583). To be noted: polyglutamine-induced caspase-3 activation, cell assay; stronger effect = higher value;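 tested at 10 µM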.
A short description of assay [2]: suppressors of polyQ aggregation in yeast, 75Q-TubU reporter (AID 1593). The settings on record: Yeast 75Q polyglutamine aggregation reporter.
Assay [3] is described as follows: inhibitors of mitochondrial cytochrome c release, biochemical, purified mitochondria (AID 1603).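 Also: mouse liver mitochondria challenged with calcium chloride; signal normalized to the plate average as 100%.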 To be noted: stronger effect = lower value.
The nature of assay [4]: inhibitors of polyQ protein aggregation (AID 1604). The settings on record: polyglutamine-induced protein aggregation inhibition assay; stronger effect = higher value; tested at 2.5 µM.
Assay [5] in a line: enhancers of glutamate uptake in motor neurons, MN-1 cell line (AID 1612).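 Also: tested at 1 µM final; 0% = mean of DMSO vehicle wells on each plate; positive means more glutamate uptake than control and negative means less.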 To be noted: MN-1 motor neuron cells, stronger effect = higher value.
Assay [6] is described as follows: Cy5 fluorescence interference with SSB-bound oligo, artefact control for HCV NS3 helicase inhibitor project, biochemical, NIH Clinical Collection, E. coli SSB (AID 743268; call rule not given here).
Assay [7] has as its system Hepatitis C virus NS3 helicase. The assay is described as follows: HCV NS3 helicase inhibitors, primary screen, biochemical, fluorescence polarization, NIH Clinical Collection (AID 743270; call rule not given here). To be noted: NS3 helicase binding to Cy5-dT15 DNA, stronger effect = higher value, concentration not given here. (In general: Fluorescence polarisation rises when a labelled molecule tumbles more slowly, as on binding a larger partner.)

Assay [8] deals with Single-stranded DNA-binding protein (Escherichia coli (strain K12)) (UniProt P0AGE0). Kind of assay: E. coli SSB displacement from DNA, counter-screen for HCV NS3 helicase inhibitor project, biochemical, fluorescence polarization, NIH Clinical Collection (AID 743271; in the data active = inhibition above about 28%). The settings on record: stronger effect = higher value, concentration not given here.
The nature of assay [9]: fluorescence interference in NS3h assay format, artefact control for HCV NS3 helicase inhibitor project, biochemical, NIH Clinical Collection (AID 743272; call rule not given here;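 also: HCV NS3 helicase with a Cy5 labelled single stranded DNA probe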). To be noted: fluorescence interference counterscreen, stronger effect = lower value. On the technique in general: Counterscreens check selectivity or assay interference.
Assay [10] in a line: viability rescue of complex I mutant cybrids, primary screen, cell-based, galactose medium, ATP luminescence (AID 1645843;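 active = z-score of at least 1.8 in each of two replicates, scored against plate mean and spread of sample wells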;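 also: positive z means more ATP and so rescue of galactose-driven cybrid death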). To be noted: complex I mutant cybrid cells, 72 h, stronger effect = higher value.
The next assay has as its system F380Y/beta4. The assay is described as follows: modulators of BK channel variants, profiling panel, selectivity assay, cell-based, U2OS BacMam, thallium flux, beta subunits (AID 1259406).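 Also: initial slope of Thallos dye fluorescence rise after thallium is added; log ratio against the mean of 0.3% DMSO vehicle wells on the same plate.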 To be noted: at 30 µM.
Assay [11] has as its target Calcium-activated potassium channel subunit alpha-1 (Homo sapiens) + Leucine-rich repeat-containing protein 26 (Homo sapiens) (UniProt Q12791+Q2I0M4). The description is as above. The settings on record: F380Y/Slo1WT/gamma1, at 30 µM.
Another assay has as its system R275C. Described as above. The settings on record: at 30 µM.
In a further assay the test system is R275C/beta1. The assay is described as above. To be noted: at 30 µM.
For the next assay, the system named is R275C/beta2Delta. Described as above. The settings on record: at 30 µM.
The test system of a further assay is R275C/beta4. The assay is described as above. To be noted: at 30 µM.
Another assay has as its system R275C/Slo1WT/beta2. Described as above. To be noted: at 30 µM.

Calcium-activated potassium channel subunit alpha-1 (Homo sapiens) + Leucine-rich repeat-containing protein 26 (Homo sapiens), sequence (Q2I0M4 whole entry, looked up, one chain of several): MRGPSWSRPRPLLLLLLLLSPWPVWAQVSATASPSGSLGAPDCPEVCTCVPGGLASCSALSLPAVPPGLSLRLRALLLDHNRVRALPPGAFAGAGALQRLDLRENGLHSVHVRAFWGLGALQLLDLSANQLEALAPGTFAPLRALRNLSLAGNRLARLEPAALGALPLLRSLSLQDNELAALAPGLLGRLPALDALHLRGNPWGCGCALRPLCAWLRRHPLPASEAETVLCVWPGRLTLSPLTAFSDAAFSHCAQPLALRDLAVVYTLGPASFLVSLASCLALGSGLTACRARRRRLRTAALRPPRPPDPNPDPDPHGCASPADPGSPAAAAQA

Take `CCCNCC(O)COc1ccccc1C(=O)CCc1ccccc1` (stereo unspecified): the inhibition is -14.1% in assay [1], -5% (inactive) in assay [7] and -2% (inactive) in assay [8]. Further, the score in [2] came to 1.02. Further, the cytochrome c release ratio in [3] was found to be 1.16. Also, the inhibition of aggregation in assay [4] came out at 21.6%. Besides, the glutamate uptake change in [5] stood at 9.21%. Also, the figures for the fluorescence ratio in assay [6] and in assay [9] were 1.02 (inactive) and 0.99 (inactive), respectively. The z-score in assay [10] was -1.23 (inactive) and -1.36 (inactive) and -0.68 (inactive). Besides, the log fold change Tl+ flux in the assay with F380Y/beta4 is 0.161 (active); in assay [11], 0.00467 (inactive); with R275C it was 0.00823 (inactive); in the assay on R275C/beta1 it was 0.184 (active); with R275C/beta2Delta, 0.136 (active); in the assay with R275C/beta4, 0.153 (active). Also, in the assay with R275C/Slo1WT/beta2, the log fold change Tl+ flux is 0.0285 (inactive).

For `NS(=O)(=O)c1cc2c(cc1Cl)NC=NS2(=O)=O`, the inhibition in [1] was -50.5%; in [7], -5% (inactive); in assay [8], -1.24% (inactive). Moreover, in assay [2], the score is 1.24. The cytochrome c release ratio in assay [3] was found to be 0.96. For the same compound, in assay [4], the inhibition of aggregation was determined as 80.6%. In addition, the glutamate uptake change in assay [5] turned out to be 4.54%. The fluorescence ratio was 0.95 (inactive) in assay [6] and 0.94 (inactive) in assay [9]. Further, the z-score in assay [10] is 0.185 (inactive) and 0.555 (inactive). Further, the log fold change Tl+ flux is -2.4e-05 (inactive) with F380Y/beta4; 0.00339 (inactive) in assay [11]; 0.0234 (inactive) in the assay on R275C; 0.0235 (inactive) with R275C/beta1; 0.0235 (inactive) with R275C/beta2Delta; 0.0288 (inactive) in the assay with R275C/beta4. Besides, the log fold change Tl+ flux in the assay on R275C/Slo1WT/beta2 was 0.0443 (inactive).

Regarding `O=S(=O)(O)CCS`, the inhibition in assay [1] is -57.1%; in assay [7], -2.27% (inactive); in [8], -2.76% (inactive). The compound also returned a score in [2] of 1.3. Besides, the cytochrome c release ratio in assay [3] came out at 0.92. For the same compound, the inhibition of aggregation in assay [4] amounted to 75%. The glutamate uptake change in assay [5] is -0.24%. Besides, the figures for the fluorescence ratio in assay [6] and in assay [9] were 0.73 (active) and 1 (inactive), respectively. In addition, in [10], the z-score is 0.905 (inactive). For the same compound, the log fold change Tl+ flux with F380Y/beta4 was 0.00454 (inactive); in assay [11], 0.0089 (inactive); with R275C, 0.029 (inactive); in the assay with R275C/beta1 it was -0.0746 (inactive); in the assay with R275C/beta2Delta, -0.00238 (inactive); in the assay with R275C/beta4, 0.0195 (inactive). For the same compound, the log fold change Tl+ flux in the assay on R275C/Slo1WT/beta2 was 0.0106 (inactive).

As a reminder, the inhibition is the relative decrease from the control value, in per cent.
